Results filed as inconclusive are left out. Active and inactive are the calls of the source. Unless noted, the call rests on the fitted dose curve; in most records, active means well fitted curve in the direction sought with a large enough effect in the repeat runs; inconclusive means weak or mixed curves; inactive means no such curve, though single readings can be large; an effect the other way counts as inactive or inconclusive.
What was measured:
[1] = qHTS assay for small molecule disruptors of the mitochondrial membrane potential - 1 hr assay (AID 651754; calls by dose curve; further: on the % scale 0 is the no-effect control and ±100 the full control effect; nearly all actives have a fitted effect of over 35% in size)
Outline: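 Mitochondrial potential in living HepG2 cells after 1 hr compound treatment at 37C was read with Mito-MPS dye added for a further 30 min. Red aggregate and green monomer fluorescence were measured; loss of potential leaves dye as cytoplasmic monomers.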

[2] = qHTS assay for small molecule disruptors of the mitochondrial membrane potential - 5 hr assay (AID 651755; calls by dose curve; further: on the % scale 0 is the no-effect control and ±100 the full control effect; nearly all actives have a fitted effect of over 40% in size)
Outline: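 Membrane-potential dye readout: red aggregate (540 ex/590 em) versus green monomer (490 ex/535 em) fluorescence after 30 min dye loading, following 5 hr compound exposure at 37C of overnight-plated HepG2 cells.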

[3] = target: Tumor necrosis factor (Homo sapiens) (UniProt P01375); assay: qHTS assay to identify small molecules that stimulate Tumor Necrosis Factor-alpha (TNF-alpha) secretion (AID 651757; active means well fitted curve in the direction sought with a large enough effect in the signal ratio; the % refers to the signal ratio; further: 0% is about no effect)
Tumor necrosis factor (Homo sapiens), sequence (P01375 whole entry, looked up): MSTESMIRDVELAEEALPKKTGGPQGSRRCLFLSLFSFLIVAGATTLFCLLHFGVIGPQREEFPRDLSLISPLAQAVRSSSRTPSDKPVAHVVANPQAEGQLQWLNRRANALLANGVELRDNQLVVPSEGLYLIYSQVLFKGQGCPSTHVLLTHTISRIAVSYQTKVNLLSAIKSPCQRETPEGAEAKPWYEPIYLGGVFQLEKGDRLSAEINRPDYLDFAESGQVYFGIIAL
Outline: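 Secreted TNF-alpha quantified by TR-FRET sandwich of two labeled anti-TNF-alpha antibodies, incubated 3 hr at room temperature. Preceded by 17 hr, 37 C compound treatment of THP-1 cells at 3000 cells/well.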

[4] = qHTS assay to identify small molecules that stimulate interleukin-8 (IL-8) secretion (AID 651758; active means well fitted activation curve with a large enough effect in the signal ratio; the % refers to the signal ratio; further: 0% is about no effect)
Outline: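 Secreted IL-8 measured homogeneously by TR-FRET (two labelled anti-IL-8 antibodies, 1-3 h at room temperature) after a 16 h, 37 C compound treatment of THP-1 cells at 2000 cells/well.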

[5] = qHTS assay for environmental chemicals that activate the Aryl hydrocarbon Receptor (AhR) signaling pathway (AID 651777; active means well fitted curve in the direction sought with a large enough effect; an effect the other way counts as inactive or inconclusive; further: % of control where 0% means no effect; nearly all actives have a fitted effect of over 15% in size); details: 1A2-DRE human hepatoma cells, luciferase, 24 h; activation: stronger effect = higher value
Outline: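 AhR activation is scored as a rise in luciferase from a stable DRE–CYP1A2 promoter construct in human hepatoma cells. Treatment lasts 24 hr at 37 C; detection uses One-Glo after 30 min at room temperature.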

[6] = target: Peroxisome proliferator-activated receptor alpha (Homo sapiens) (UniProt Q07869); assay: qHTS assay for small molecule agonists of the peroxisome proliferator-activated receptor alpha (PPARalpha) signaling pathway (AID 651778; active means well fitted curve in the direction sought with a large enough effect; an effect the other way counts as inactive or inconclusive; further: % of control where 0% means no effect); details: PathHunter PPARalpha complementation, chemiluminescence, 6 h; stronger effect = higher value
Peroxisome proliferator-activated receptor alpha (Homo sapiens), sequence (Q07869 whole entry, looked up): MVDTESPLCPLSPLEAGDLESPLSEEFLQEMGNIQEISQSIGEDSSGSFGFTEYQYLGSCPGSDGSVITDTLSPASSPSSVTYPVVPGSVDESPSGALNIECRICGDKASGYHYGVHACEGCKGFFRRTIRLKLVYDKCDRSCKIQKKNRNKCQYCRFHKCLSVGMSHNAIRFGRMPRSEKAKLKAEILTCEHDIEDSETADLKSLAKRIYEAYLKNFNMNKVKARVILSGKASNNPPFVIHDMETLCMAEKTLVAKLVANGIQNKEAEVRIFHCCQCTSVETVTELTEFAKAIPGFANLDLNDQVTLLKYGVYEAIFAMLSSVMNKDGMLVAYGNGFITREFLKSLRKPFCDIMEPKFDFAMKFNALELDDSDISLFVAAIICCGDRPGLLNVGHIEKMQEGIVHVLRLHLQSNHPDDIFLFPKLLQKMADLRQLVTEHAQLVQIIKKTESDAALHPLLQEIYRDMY
Outline: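 Chemiluminescence from complemented enzyme reported PPARalpha activation in cells after 6 hr of compound treatment at 37 C. The detection reagent was incubated for 60 min at room temperature, and compounds were scored as agonists.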

[7] = qHTS assay for small molecule agonists of the antioxidant response element (ARE) signaling pathway measured by Nrf2-dependant transcriptional activity (AID 720636);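 further: HepG2 cells with an ARE-driven luciferase reporter; % of control where 0% means no effect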
Outline: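 First, ARE-luc HepG2 cells attached for 6 hr at 37 C in 1% dialyzed FBS medium. Next, compound or DMSO was added and incubated 16 hr. Finally, ONE-Glo reagent was added and luminescence measured after 30 min.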

[8] = qHTS assay for small molecule antagonists of the retinoid-related orphan receptor gamma (ROR-gamma) signaling pathway - cell viability counter screen (AID 720652);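 further: CHO reporter cells with doxycycline-induced ROR-gamma expression; series mostly up to about 92 µM; compound exposure lasted 16 hr before ATP read; on the % scale 0 is the no-effect control and ±100 the full control effect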
Outline: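 Cytotoxicity counter screen: intracellular ATP (CellTiter-Glo luminescence) measured in the doxycycline-induced CHO RORE-luciferase reporter line after 16 hr compound exposure at 37 C, 5% CO2.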

[9] = qHTS assay for small molecule agonists of the antioxidant response element (ARE) signaling pathway measured by Nrf2-dependant transcriptional activity - cell viability counter screen (AID 720653); details: ARE-bla HepG2 viability, CellTiter-Glo ATP luminescence, 16 h; stronger effect = lower value; further: on the % scale 0 is the no-effect control and ±100 the full control effect
Outline: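 Cytotoxicity counter screen: intracellular ATP quantified by CellTiter-Glo luminescence in the same ARE-bla HepG2 plates, after 16 h compound exposure and a 2 h beta-lactamase substrate step.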

[10] = target: Nuclear receptor ROR-gamma (Homo sapiens) (UniProt P51449); assay: qHTS assay for small molecule antagonists of the retinoid-related orphan receptor gamma (ROR-gamma) signaling pathway (AID 651802; active means well fitted curve in the direction sought with a large enough effect; an effect the other way counts as inactive or inconclusive;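 further: CHO cells with doxycycline-induced ROR-gamma expression; luciferase reporter luminescence driven by ROR response element; series mostly up to about 92 µM; on the % scale 0 is the no-effect control and ±100 the full control effect; nearly all actives have a fitted effect of over 60% in size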)
Nuclear receptor ROR-gamma (Homo sapiens), sequence (P51449 whole entry, looked up): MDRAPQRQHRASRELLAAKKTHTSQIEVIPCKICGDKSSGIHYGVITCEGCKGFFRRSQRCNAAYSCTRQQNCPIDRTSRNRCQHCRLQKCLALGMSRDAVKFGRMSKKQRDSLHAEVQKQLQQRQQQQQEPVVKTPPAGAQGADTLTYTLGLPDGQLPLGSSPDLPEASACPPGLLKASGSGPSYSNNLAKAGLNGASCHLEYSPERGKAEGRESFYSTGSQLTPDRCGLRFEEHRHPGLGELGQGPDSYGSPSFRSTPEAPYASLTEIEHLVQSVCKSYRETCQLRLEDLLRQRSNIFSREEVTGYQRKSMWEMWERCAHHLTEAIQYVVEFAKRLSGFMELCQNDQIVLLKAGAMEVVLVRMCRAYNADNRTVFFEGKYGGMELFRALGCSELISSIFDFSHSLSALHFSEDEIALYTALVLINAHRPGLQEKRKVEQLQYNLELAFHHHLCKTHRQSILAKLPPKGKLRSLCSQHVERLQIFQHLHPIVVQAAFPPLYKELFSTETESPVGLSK
Outline: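 Luminescence (One-Glo, 30 min RT) measured 16 h after compound addition and doxycycline induction at 37C. Reporter: RORE-luciferase under TET-inducible ROR-gamma in CHO cells.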

O=C(O)c1c(Cl)cccc1Cl
inactive: Potency [1] | Potency [2] | Potency [3] | Potency [4] | activation [5] -0.92% | max response [6] 0.175% | outcome [7] | Potency [8] | max response [9] -7.83%

Clc1cc(Cl)cc(Cl)c1
inactive: Potency [1] | Potency [2] | Potency [3] | Potency [4] | activation [5] 2.15% | max response [6] 0.786% | outcome [7] | Potency [8] | max response [9] -5.36%

CCCC(C)CO (stereo not given)
inactive: Potency [1] | Potency [2] | Potency [3] | activation [5] -0.17% | max response [6] -5.48% | Potency [10] | outcome [7] | Potency [8] | max response [9] 13.6%

Nc1ccccc1[N+](=O)[O-]
inactive: Potency [1] | Potency [2] | Potency [3] | activation [5] -0.331% | max response [6] -3.89% | Potency [10] | outcome [7] | Potency [8] | max response [9] -18.4%

O=C(O)c1cccc(Cl)c1Cl
inactive: Potency [1] | Potency [2] | Potency [3] | activation [5] -1.06% | max response [6] -2.92% | Potency [10] | outcome [7] | Potency [8] | max response [9] 3.31%

Oc1c(Cl)ccc(Cl)c1Cl
inactive: Potency [1] | Potency [2] | Potency [3] | Potency [4] | activation [5] -0.586% | max response [6] 6.63% | outcome [7] | Potency [8] | max response [9] 0.617%

CC#N
inactive: Potency [1] | Potency [2] | Potency [3] | Potency [4] | activation [5] 0.208% | max response [6] -2.21% | outcome [7] | Potency [8] | max response [9] -0.353%

C=CCn1c(=O)n(CC=C)c(=O)n(CC=C)c1=O
inactive: Potency [1] | Potency [2] | Potency [3] | activation [5] 0.438% | max response [6] -0.851% | Potency [10] | outcome [7] | Potency [8] | max response [9] -13.5%

Cc1ccc(C)o1
inactive: Potency [1] | Potency [2] | Potency [3] | activation [5] -0.971% | max response [6] -7.85% | Potency [10] | outcome [7] | Potency [8] | max response [9] -12.8%

COC(=O)CS
inactive: Potency [1] | Potency [2] | Potency [3] | activation [5] -0.254% | max response [6] -1.38% | Potency [10] | outcome [7] | Potency [8] | max response [9] -0.555%

O=C(O)/C=C/C(=O)O
inactive: Potency [1] | Potency [2] | Potency [3] | Potency [4] | max response [6] -1.33% | Potency [10] | max response [9] 17.2%

Nc1nc2ccccc2[nH]1
inactive: Potency [1] | Potency [2] | Potency [3] | Potency [4] | activation [5] 11.9% | max response [6] -2.62% | outcome [7] | Potency [8] | max response [9] -4.79%

CCOCCOCC
inactive: Potency [1] | Potency [2] | Potency [3] | activation [5] 1.1% | max response [6] -2.27% | Potency [10] | outcome [7] | Potency [8] | max response [9] 5.13%

c1ccc2c(c1)Oc1ccccc1S2
inactive: Potency [1] | Potency [2] | Potency [3] | Potency [4] | max response [6] -0.0488% | outcome [7] | Potency [8] | max response [9] 6.9%

O=CNc1ccccc1
inactive: Potency [1] | Potency [2] | Potency [3] | activation [5] -0.556% | max response [6] -2.49% | Potency [10] | outcome [7] | Potency [8] | max response [9] -3.88%

CC/C(C)=N/O
inactive: Potency [1] | Potency [2] | Potency [3] | Potency [4] | max response [6] 1.72% | outcome [7] | Potency [8] | max response [9] -8.91%

CC1CCCO1 (stereo not given)
inactive: Potency [1] | Potency [2] | Potency [3] | activation [5] 2.22% | max response [6] 0.088% | Potency [10] | outcome [7] | Potency [8] | max response [9] -3.62%

OC1CCCC1
inactive: Potency [1] | Potency [2] | Potency [3] | Potency [4] | activation [5] -0.947% | max response [6] 1.11% | outcome [7] | Potency [8] | max response [9] -3.18%

Cc1ccc(N(C)C)cc1
inactive: Potency [1] | Potency [2] | Potency [3] | Potency [4] | activation [5] 6.07% | max response [6] 2.84% | outcome [7] | Potency [8] | max response [9] -14.6%

CCCCCCCCC/C=C/CC1CC(=O)OC1=O (stereo not given)
inactive: Potency [1] | Potency [2] | Potency [3] | Potency [4] | activation [5] 0.696% | max response [6] 0.153% | outcome [7] | Potency [8] | max response [9] -4.85%

O=C1CCCCC1
inactive: Potency [1] | Potency [2] | Potency [3] | Potency [4] | activation [5] -0.681% | max response [6] -2.26% | Potency [8] | max response [9] 5.45%

Cc1ccc(S(=O)(=O)NC2CCCCC2)cc1
inactive: Potency [1] | Potency [2] | Potency [3] | Potency [4] | activation [5] -0.456% | max response [6] -1.4% | outcome [7] | max response [9] 1.13%

Cc1cccc(C)c1
inactive: Potency [1] | Potency [2] | Potency [3] | Potency [4] | activation [5] 0.25% | max response [6] 1.06% | outcome [7] | Potency [8] | max response [9] 7.38%

OC(CCl)CCl
inactive: Potency [1] | Potency [2] | Potency [3] | activation [5] 0.26% | max response [6] -0.528% | Potency [10] | outcome [7] | Potency [8] | max response [9] 16.1%
